Measured values taken from PubChem BioAssay (EPA / NIEHS).
Results filed as inconclusive are left out. The source made the active and inactive calls. How the source made its calls: active means hit-call score of the fitted dose curve at least 0.9, where 1 is the maximum; inconclusive means response in the unintended direction; inactive means score below 0.9.

Legend:
[1] = molecular target: D(1A) dopamine receptor (Homo sapiens) (UniProt P21728); assay: NVS_GPCR_hDRD1: NovaScreen (NVS) G Protein-Coupled Receptor Assay for human Dopamine Receptor D1 (DRD1) (AID 2283269)
Outline: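 HEK293-derived receptor preparation; radioligand competitive displacement; 1 h; filtration + scintillation counting. DMSO = negative control/baseline. Primary: 25 uM, duplicate; secondary: concentration–response for actives.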

[2] = system: guinea pig Atrionatriuretic Peptide Receptor A (ANPA), gene 100135578; assay: NVS_GPCR_gANPA: NovaScreen (NVS) G Protein-Coupled Receptor Assay for guinea pig Atrionatriuretic Peptide Receptor A (ANPA) (AID 2283291)
Outline: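 Radioligand binding to guinea pig cerebellar membranes was measured after 1 h by filter-based scintillation counting. Chemicals were tested in duplicate at 25 uM, with hits run in concentration-response to a maximum of 50 uM. Binding loss was fitted against DMSO.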

[3] = molecular target: human Neurokinin, NK2 Receptor, TACR2 (gene 6865) (UniProt P21452); assay: NVS_GPCR_hNK2: NovaScreen (NVS) G Protein-Coupled Receptor Assay for human Neurokinin, NK2 Receptor (AID 2283278);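 further: actives reduce bound radioligand signal relative to DMSO baseline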
Outline: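 Filter-based scintillation counting measured radioligand bound to receptor extracted from CHO cells, 4 hours after compound addition. Chemicals screened first at 25 uM in duplicate, with actives retested in concentration series relative to DMSO.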

[4] = molecular target: Muscarinic acetylcholine receptor M2 (Homo sapiens) (UniProt P08172); assay: NVS_GPCR_hM2: NovaScreen (NVS) G Protein-Coupled Receptor Assay for human Muscarinic, M2 Receptor (AID 2283273)
Outline: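 Radioligand displacement on human M2 receptor membranes from CHO cells, 1 h incubation, filtration with scintillation counting. Primary screen in duplicate at 25 uM; actives retested in concentration series; loss of signal fitted versus DMSO.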

[5] = molecular target: human Opioid Receptor Delta 1 (Opiate D1), OPRD1 (gene 4985) (UniProt P41143); assay: NVS_GPCR_hOpiate_D1: NovaScreen (NVS) G Protein-Coupled Receptor Assay for human Opioid Receptor Delta 1 (Opiate D1) (AID 2283280)
Outline: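 Radioligand displacement on membranes from CHO cells expressing the receptor, read by filter scintillation counting 1 h after dosing. Duplicate single-point screen at 25 uM, then concentration series for actives; loss of signal versus DMSO.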

[6] = molecular target: human Thromboxane A2 Receptor (TXA2), TBXA2R (gene 6915) (UniProt P21731); assay: NVS_GPCR_hTXA2: NovaScreen (NVS) G Protein-Coupled Receptor Assay for human Thromboxane A2 Receptor (TXA2) (AID 2283282);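 further: actives reduce bound radioligand signal relative to DMSO baseline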
Outline: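 Screening ran at 25 uM in duplicate, with concentration series for confirmed actives. Each test measures radioligand binding to human platelet protein after 1 h, cell-free, using filter-based scintillation detection of signal loss relative to DMSO.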

[7] = molecular target: human Opioid Receptor Mu (Opiate Mu), OPRM1 (gene 4988) (UniProt P35372); assay: NVS_GPCR_hOpiate_mu: NovaScreen (NVS) G Protein-Coupled Receptor Assay for human Opioid Receptor Mu (Opiate Mu) (AID 2283290);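 further: hits lower bound tracer signal versus DMSO meaning displacement of the ligand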
Outline: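 CHO-derived receptor protein, cell-free; radioligand displacement, filtration + scintillation counting, read at 2.5 h. DMSO = negative control/baseline. Primary: 25 uM single conc, duplicate; secondary: concentration series.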

[8] = molecular target: Muscarinic acetylcholine receptor M3 (Homo sapiens) (UniProt P20309); assay: NVS_GPCR_hM3: NovaScreen (NVS) G Protein-Coupled Receptor Assay for human Muscarinic, M3 Receptor (AID 2283272)
Outline: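 Radioligand displacement binding on human M3 receptor in CHO-derived membranes, 1 h incubation, filter-based scintillation counting. Primary screen in duplicate at 25 uM; actives followed up in concentration series; loss of signal versus DMSO.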

[9] = molecular target: human Muscarinic, M4 Receptor, CHRM4 (gene 1132) (UniProt P08173); assay: NVS_GPCR_hM4: NovaScreen (NVS) G Protein-Coupled Receptor Assay for human Muscarinic, M4 Receptor (AID 2283274)
Outline: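 Cell-free radioligand displacement using CHO-derived human M4 receptor protein, 1 h after dosing; bound radioactivity by filtration and scintillation counting. Primary screen single 25 uM duplicate, actives followed in concentration series.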

[10] = molecular target: Neuropeptide Y receptor type 2 (Homo sapiens) (UniProt P49146); assay: NVS_GPCR_hNPY2: NovaScreen (NVS) G Protein-Coupled Receptor Assay for human Neuropeptide Receptor Y2 (NPY2) (AID 2283277)
Outline: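 Radioligand binding on membranes extracted from SK-N-MC cells, cell-free, read 1 h after dosing by filter-based scintillation counting. Loss of signal vs DMSO. Primary screen in duplicate at 25 uM; actives followed up in concentration-response up to 50 uM.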

[11] = molecular target: mouse Cholecystokinin, CCK2 Receptor (CCKB), Cckbr (gene 12426) (UniProt P56481); assay: NVS_GPCR_mCKKBCentral: NovaScreen (NVS) G Protein-Coupled Receptor Assay for mouse Cholecystokinin, CCK2 Receptor (CCKB) (AID 2283293)
Outline: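 Radioligand displacement binding on mouse forebrain membranes, 2 h exposure, filter-based scintillation counting. Primary screen in duplicate at 25 uM; actives (e.g. ≥30% inhibition) retested in concentration-response up to 50 uM; loss of binding signal relative to DMSO.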

[12] = molecular target: human Histamine 1 Receptor (H1), HRH1 (gene 3269) (UniProt P35367); assay: NVS_GPCR_hH1: NovaScreen (NVS) G Protein-Coupled Receptor Assay for human Histamine 1 Receptor (H1) (AID 2283268)
Outline: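 Cell-free radioligand displacement at human H1 receptor, 1 h, filter scintillation counting; primary screen 25 uM in duplicate, hits in concentration series; loss of binding fitted vs DMSO.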

[13] = system: rat Adrenergic, Alpha 1B Receptor (Adra1B), gene 24173; assay: NVS_GPCR_rAdra1B: NovaScreen (NVS) G Protein-Coupled Receptor Assay for rat Adrenergic, Alpha 1B Receptor (Adra1B) (AID 2283297)
Outline: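 Rat liver membranes, radioligand displacement with filter-based scintillation detection, 1 h incubation. Primary screen in duplicate at 25 uM; actives retested in concentration series; activity relative to DMSO.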

[14] = molecular target: human Purinergic Receptor P2Y, P2RY1 (gene 5028) (UniProt P47900); assay: NVS_GPCR_hPY2: NovaScreen (NVS) G Protein-Coupled Receptor Assay for human Purinergic Receptor P2Y (AID 2283281)
Outline: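 Cell-free radioligand binding using U937-derived protein, 1 h after dosing, filter-based scintillation counting. Screened in duplicate at 25 uM; actives rerun as concentration-response up to 50 uM; loss of signal versus DMSO.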

[15] = molecular target: rat Serotonin, 5-Hydroxytryptamine Receptor (5HT), Non-Selective Binding, Htr1a (gene 24473) (UniProt P19327); assay: NVS_GPCR_r5HT_NonSelective: NovaScreen (NVS) G Protein-Coupled Receptor Assay for rat Serotonin, 5-Hydroxytryptamine Receptor (5HT), Non-Selective Binding (AID 2283295)
Outline: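 Radioligand displacement on rat cortical membranes, 1 h incubation, filter-based scintillation counting. Primary duplicates at 25 uM, actives retested in concentration series; loss of signal fitted against DMSO as baseline.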

[16] = system: 5-hydroxytryptamine receptor 2C (pig); assay: NVS_GPCR_p5HT2C: NovaScreen (NVS) G Protein-Coupled Receptor Assay for pig Serotonin, 5-Hydroxytryptamine Receptor 2C (5HT2C) (AID 2283288)
Outline: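 Pig choroid plexus membranes; radioligand competitive binding, filter-based scintillation counting, read 1 h after dosing. Primary screen in duplicate at 25 uM; actives then run as concentration series; loss of signal versus DMSO baseline.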

[17] = molecular target: rat Adrenergic, Alpha 1, Non-selective Receptor (Adra1), Adra1a (gene 29412) (UniProt P43140); assay: NVS_GPCR_rAdra1_NonSelective: NovaScreen (NVS) G Protein-Coupled Receptor Assay for rat Adrenergic, Alpha 1, Non-selective Receptor (Adra1) (AID 2283289)
Outline: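 Rat forebrain membranes; radioligand displacement read by filter-based scintillation counting 1 h after dosing. Primary screen in duplicate at 25 uM; hits (e.g. ≥30% inhibition) rerun as concentration–response to 50 uM max. Fitted versus DMSO.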

[18] = molecular target: Muscarinic acetylcholine receptor M1 (Homo sapiens) (UniProt P11229); assay: NVS_GPCR_hM1: NovaScreen (NVS) G Protein-Coupled Receptor Assay for human Muscarinic, M1 Receptor (AID 2283270)
Outline: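 Cell-free radioligand displacement using membrane protein extracted from CHO cells, read by filter-based scintillation counting 1 h after dosing. Loss of bound signal fitted versus DMSO; primary screen single concentration 25 uM in duplicate, actives followed by concentration series.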

[19] = molecular target: human Orphanin, Opioid Related Nociceptin Receptor 1 (ORL1), OPRL1 (gene 4987) (UniProt P41146); assay: NVS_GPCR_hORL1: NovaScreen (NVS) G Protein-Coupled Receptor Assay for human Orphanin, Opioid Related Nociceptin Receptor 1 (ORL1) (AID 2283283)
Outline: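 Filter-based radioligand displacement with receptor extracted from HEK293 cells, read 1 hour after dosing by scintillation counting. Duplicate single-point screen at 25 uM; qualifying chemicals then run in concentration-response to 50 uM, analysed relative to DMSO.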

[20] = molecular target: human Neuropeptide Receptor Y1 (NPY1), NPY1R (gene 4886) (UniProt P25929); assay: NVS_GPCR_hNPY1: NovaScreen (NVS) G Protein-Coupled Receptor Assay for human Neuropeptide Receptor Y1 (NPY1) (AID 2283276)
Outline: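 Cell-free radioligand binding using receptor extracted from SK-N-MC cells, 1 h incubation, filter-based scintillation counting. Primary screen single concentration 25 uM in duplicate; actives followed in concentration series. Loss of bound signal scored versus DMSO.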

Chain of human Thromboxane A2 Receptor (TXA2), TBXA2R (gene 6915) (P21731 whole entry, looked up): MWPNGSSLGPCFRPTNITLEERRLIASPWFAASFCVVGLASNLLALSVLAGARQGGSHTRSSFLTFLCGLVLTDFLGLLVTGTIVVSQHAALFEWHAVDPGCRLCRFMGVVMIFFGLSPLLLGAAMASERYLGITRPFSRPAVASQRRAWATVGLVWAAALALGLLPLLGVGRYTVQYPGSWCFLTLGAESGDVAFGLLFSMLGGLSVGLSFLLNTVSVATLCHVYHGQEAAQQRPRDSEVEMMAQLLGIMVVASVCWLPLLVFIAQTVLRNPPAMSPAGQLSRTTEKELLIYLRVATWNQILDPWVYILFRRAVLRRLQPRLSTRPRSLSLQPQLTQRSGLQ
Chain of D(1A) dopamine receptor (Homo sapiens) (P21728 whole entry, looked up): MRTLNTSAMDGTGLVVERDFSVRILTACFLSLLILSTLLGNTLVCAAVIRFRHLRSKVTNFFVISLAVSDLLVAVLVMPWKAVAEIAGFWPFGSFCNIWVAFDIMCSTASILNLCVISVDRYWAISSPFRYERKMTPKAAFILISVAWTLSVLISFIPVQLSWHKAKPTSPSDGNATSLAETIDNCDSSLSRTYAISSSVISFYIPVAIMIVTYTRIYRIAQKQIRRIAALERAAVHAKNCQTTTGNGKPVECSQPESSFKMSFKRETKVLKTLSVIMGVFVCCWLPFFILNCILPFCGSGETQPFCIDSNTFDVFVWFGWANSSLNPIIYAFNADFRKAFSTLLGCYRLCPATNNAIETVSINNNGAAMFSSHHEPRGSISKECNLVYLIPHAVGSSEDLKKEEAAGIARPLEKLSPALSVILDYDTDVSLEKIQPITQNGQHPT
Chain of human Opioid Receptor Mu (Opiate Mu), OPRM1 (gene 4988) (P35372 whole entry, looked up): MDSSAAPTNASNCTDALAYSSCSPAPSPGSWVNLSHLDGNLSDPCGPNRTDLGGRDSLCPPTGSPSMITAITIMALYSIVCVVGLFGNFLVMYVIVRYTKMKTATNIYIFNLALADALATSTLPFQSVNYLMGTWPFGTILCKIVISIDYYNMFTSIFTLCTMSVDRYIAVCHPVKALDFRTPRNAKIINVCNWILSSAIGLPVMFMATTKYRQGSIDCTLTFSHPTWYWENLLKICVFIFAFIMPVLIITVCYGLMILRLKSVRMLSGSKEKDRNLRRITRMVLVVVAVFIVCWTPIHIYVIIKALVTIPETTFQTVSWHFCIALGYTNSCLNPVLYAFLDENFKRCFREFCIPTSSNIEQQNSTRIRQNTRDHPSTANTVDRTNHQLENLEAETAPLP
Chain of human Opioid Receptor Delta 1 (Opiate D1), OPRD1 (gene 4985) (P41143 whole entry, looked up): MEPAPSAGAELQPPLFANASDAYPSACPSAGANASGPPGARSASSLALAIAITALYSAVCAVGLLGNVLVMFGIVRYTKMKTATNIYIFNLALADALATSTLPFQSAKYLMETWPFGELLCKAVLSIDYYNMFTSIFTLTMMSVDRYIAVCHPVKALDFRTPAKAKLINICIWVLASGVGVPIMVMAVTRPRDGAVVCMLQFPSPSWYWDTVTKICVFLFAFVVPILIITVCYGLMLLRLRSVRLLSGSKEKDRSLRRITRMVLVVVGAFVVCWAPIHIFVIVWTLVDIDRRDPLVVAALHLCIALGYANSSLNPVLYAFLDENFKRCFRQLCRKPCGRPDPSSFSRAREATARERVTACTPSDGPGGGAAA
Chain of Muscarinic acetylcholine receptor M2 (Homo sapiens) (P08172 whole entry, looked up): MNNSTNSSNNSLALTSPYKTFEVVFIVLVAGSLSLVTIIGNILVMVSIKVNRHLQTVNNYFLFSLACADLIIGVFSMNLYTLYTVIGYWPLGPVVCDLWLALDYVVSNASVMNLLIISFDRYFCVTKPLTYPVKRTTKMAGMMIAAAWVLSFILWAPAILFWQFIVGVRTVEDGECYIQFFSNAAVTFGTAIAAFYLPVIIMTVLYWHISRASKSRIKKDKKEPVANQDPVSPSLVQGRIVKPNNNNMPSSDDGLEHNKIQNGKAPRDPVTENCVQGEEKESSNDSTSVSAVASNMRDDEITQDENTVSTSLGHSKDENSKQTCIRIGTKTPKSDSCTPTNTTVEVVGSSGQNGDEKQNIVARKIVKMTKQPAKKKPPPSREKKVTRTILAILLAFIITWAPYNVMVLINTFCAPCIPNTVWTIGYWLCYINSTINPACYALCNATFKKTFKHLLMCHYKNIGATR
Chain of human Neurokinin, NK2 Receptor, TACR2 (gene 6865) (P21452 whole entry, looked up): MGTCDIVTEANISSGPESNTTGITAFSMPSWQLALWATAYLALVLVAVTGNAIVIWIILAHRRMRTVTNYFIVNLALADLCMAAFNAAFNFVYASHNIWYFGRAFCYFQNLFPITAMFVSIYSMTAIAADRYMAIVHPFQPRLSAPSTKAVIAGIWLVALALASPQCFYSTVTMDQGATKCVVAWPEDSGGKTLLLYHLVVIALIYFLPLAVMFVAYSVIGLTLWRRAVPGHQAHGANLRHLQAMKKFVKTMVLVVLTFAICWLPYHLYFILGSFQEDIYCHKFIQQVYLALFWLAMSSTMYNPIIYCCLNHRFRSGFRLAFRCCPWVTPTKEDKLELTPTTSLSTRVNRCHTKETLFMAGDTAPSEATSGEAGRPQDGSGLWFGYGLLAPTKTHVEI
Chain of human Purinergic Receptor P2Y, P2RY1 (gene 5028) (P47900 whole entry, looked up): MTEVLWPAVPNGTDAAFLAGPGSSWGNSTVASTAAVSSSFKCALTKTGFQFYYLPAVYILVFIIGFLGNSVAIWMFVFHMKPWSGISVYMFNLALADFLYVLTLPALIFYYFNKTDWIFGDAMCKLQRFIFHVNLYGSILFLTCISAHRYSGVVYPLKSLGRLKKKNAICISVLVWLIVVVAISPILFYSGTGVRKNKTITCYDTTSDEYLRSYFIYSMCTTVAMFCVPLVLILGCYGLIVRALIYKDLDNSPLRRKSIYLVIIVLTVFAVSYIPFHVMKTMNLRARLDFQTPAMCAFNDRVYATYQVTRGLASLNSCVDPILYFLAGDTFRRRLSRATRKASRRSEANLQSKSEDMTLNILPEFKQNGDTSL
Chain of human Orphanin, Opioid Related Nociceptin Receptor 1 (ORL1), OPRL1 (gene 4987) (P41146 whole entry, looked up): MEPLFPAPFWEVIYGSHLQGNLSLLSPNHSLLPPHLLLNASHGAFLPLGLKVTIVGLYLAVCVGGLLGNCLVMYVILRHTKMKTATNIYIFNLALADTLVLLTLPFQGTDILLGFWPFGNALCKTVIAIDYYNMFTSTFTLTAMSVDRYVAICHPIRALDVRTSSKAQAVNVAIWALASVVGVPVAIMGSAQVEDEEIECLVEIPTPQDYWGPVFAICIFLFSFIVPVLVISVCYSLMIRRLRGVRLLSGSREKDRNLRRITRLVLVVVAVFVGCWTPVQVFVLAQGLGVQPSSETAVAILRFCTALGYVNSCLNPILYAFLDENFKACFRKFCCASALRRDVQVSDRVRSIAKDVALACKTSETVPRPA
Chain of Neuropeptide Y receptor type 2 (Homo sapiens) (P49146 whole entry, looked up): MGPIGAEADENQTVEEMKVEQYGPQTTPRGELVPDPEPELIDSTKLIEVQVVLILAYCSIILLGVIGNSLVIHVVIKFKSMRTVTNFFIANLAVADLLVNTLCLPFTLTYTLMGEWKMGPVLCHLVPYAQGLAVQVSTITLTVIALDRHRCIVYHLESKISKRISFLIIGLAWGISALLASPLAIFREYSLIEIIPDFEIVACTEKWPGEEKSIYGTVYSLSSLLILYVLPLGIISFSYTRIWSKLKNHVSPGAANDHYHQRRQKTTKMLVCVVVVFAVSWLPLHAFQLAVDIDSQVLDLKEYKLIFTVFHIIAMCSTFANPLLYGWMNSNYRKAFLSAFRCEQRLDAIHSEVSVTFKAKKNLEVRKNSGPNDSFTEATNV
Chain of Muscarinic acetylcholine receptor M3 (Homo sapiens) (P20309 whole entry, looked up): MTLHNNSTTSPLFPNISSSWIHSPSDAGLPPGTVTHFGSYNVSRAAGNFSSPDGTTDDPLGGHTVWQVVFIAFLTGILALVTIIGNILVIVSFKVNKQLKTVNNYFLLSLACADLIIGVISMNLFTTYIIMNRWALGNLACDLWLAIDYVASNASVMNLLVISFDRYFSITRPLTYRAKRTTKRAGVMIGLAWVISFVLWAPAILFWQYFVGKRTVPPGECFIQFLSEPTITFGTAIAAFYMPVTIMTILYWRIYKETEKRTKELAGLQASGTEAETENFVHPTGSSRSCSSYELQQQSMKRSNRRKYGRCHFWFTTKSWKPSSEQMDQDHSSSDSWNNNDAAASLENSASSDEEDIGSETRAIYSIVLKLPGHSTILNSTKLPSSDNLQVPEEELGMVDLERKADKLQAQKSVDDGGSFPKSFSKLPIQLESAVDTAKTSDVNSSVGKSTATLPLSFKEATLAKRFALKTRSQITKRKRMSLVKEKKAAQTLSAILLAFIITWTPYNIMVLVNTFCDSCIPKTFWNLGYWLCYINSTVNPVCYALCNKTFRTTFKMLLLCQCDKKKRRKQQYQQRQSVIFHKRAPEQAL
Chain of rat Serotonin, 5-Hydroxytryptamine Receptor (5HT), Non-Selective Binding, Htr1a (gene 24473) (P19327 whole entry, looked up): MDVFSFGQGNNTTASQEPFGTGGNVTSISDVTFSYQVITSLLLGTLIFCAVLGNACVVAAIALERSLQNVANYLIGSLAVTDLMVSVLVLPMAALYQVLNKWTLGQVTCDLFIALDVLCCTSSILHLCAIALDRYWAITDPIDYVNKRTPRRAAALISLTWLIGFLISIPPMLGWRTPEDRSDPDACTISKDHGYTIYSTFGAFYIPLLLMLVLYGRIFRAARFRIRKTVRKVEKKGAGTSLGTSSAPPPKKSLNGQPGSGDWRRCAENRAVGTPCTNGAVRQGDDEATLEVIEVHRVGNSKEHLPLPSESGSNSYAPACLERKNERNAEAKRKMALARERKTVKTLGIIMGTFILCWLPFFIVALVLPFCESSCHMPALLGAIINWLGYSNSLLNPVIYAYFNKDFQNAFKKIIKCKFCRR
Chain of human Neuropeptide Receptor Y1 (NPY1), NPY1R (gene 4886) (P25929 whole entry, looked up): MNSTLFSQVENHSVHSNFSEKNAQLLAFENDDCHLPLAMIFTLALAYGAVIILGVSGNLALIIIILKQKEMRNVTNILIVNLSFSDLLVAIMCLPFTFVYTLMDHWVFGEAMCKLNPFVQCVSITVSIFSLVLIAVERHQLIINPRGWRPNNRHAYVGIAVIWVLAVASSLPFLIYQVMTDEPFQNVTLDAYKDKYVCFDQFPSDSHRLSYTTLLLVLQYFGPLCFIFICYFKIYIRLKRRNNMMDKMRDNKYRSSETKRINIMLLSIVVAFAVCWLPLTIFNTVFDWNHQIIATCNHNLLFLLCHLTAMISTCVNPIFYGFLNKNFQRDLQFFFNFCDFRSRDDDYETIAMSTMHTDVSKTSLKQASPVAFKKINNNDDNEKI

Oc1ccccc1Br
outcome [1]: inactive

O=[N+]([O-])c1ccccc1
outcome [2]: inactive

CC(Cc1ccc(OCC(=O)O)cc1)NCC(O)c1csc(C(F)(F)F)n1 (stereo not given)
outcome [2]: inactive

Cn1[nH]nnc1=S
outcome [3]: inactive

CC(C)(C)c1ccccc1OP(=O)(Oc1ccccc1)Oc1ccccc1
AC50 [3]: 17.2 µM (active)

CSC(C)(C)C=NO
outcome [1]: inactive
outcome [4]: inactive
outcome [3]: inactive
outcome [5]: inactive
outcome [6]: inactive
outcome [7]: inactive

Nc1ccc([N+](=O)[O-])cc1Cl
outcome [1]: inactive

CCOP(=S)(Oc1ccc([N+](=O)[O-])cc1)c1ccccc1 (stereo not given)
outcome [1]: inactive
outcome [8]: inactive
outcome [9]: inactive

Nc1ccc(Cl)cc1
outcome [10]: inactive

CC(C)(C)OOC(C)(C)C
outcome [4]: inactive
outcome [5]: inactive

N#Cc1ccc(O)cc1
outcome [6]: inactive

CCC(C)(C)c1ccc(O)cc1
outcome [4]: inactive
AC50 [7]: 6.43 µM (active)
outcome [11]: inactive

COP(N)(=S)OC
outcome [1]: inactive

Nc1ccc2ccccc2c1
outcome [7]: inactive

CC(C)Nc1ccc(Nc2ccccc2)cc1
AC50 [1]: 25 µM (active)
AC50 [4]: 2.71 µM (active)
AC50 [3]: 20 µM (active)

CC(=O)c1ccc(-c2ccccc2)cc1
outcome [6]: inactive

CCCCN(CCCC)SN(C)C(=O)Oc1cccc2c1OC(C)(C)C2
outcome [12]: inactive
outcome [5]: inactive
outcome [7]: inactive
outcome [13]: inactive

O=S1(=O)OCC2C(CO1)C1(Cl)C(Cl)=C(Cl)C2(Cl)C1(Cl)Cl (stereo not given)
outcome [3]: inactive

O=c1ssc(Cl)c1Cl
AC50 [1]: 1.21 µM (active)
outcome [14]: inactive
AC50 [7]: 0.885 µM (active)

Cc1ccc([N+](=O)[O-])cc1C
outcome [15]: inactive

c1ccc2c(c1)Nc1ccccc1S2
outcome [16]: inactive
outcome [17]: inactive

CCOP(=S)(OCC)SCSc1ccc(Cl)cc1
outcome [3]: inactive

CCOP(=S)(OCC)SCS(=O)(=O)CC
outcome [7]: inactive

Cc1ccc(O)cc1C
AC50 [16]: 21.1 µM (active)
outcome [7]: inactive

OCC1CO1 (stereo not given)
outcome [7]: inactive

O=C(O)C1C(C(=O)O)C2(Cl)C(Cl)=C(Cl)C1(Cl)C2(Cl)Cl (stereo not given)
outcome [5]: inactive

CCCCCCCc1ccc(O)cc1
outcome [3]: inactive

C/C(=N\NC(=O)Nc1cc(F)cc(F)c1)c1ncccc1C(=O)O
outcome [6]: inactive

N#Cc1c(-c2ccc(Cl)cc2)[nH]c(C(F)(F)F)c1Br
outcome [1]: inactive
AC50 [6]: 4.66 µM (active)
outcome [7]: inactive

CCCN(CCC)c1c([N+](=O)[O-])cc(C(C)C)cc1[N+](=O)[O-]
outcome [7]: inactive

CCOP(=S)(OCC)SCn1nnc2ccccc2c1=O
outcome [3]: inactive

CC1(C)CN=C(NN=C(/C=C/c2ccc(C(F)(F)F)cc2)/C=C/c2ccc(C(F)(F)F)cc2)NC1
AC50 [18]: 19.6 µM (active)
AC50 [19]: 37.2 µM (active)
AC50 [7]: 6.5 µM (active)

Cc1ccc2c(c1N)C(=O)c1ccccc1C2=O
outcome [6]: inactive

c1cc2c3c(cccc3c1)CC2
outcome [7]: inactive

ClC1=C(Cl)C2(Cl)C3C(Cl)C(Cl)CC3C1(Cl)C2(Cl)Cl (stereo not given)
outcome [5]: inactive

Cc1cc(C)c(C(=O)P(=O)(c2ccccc2)c2ccccc2)c(C)c1
AC50 [3]: 0.367 µM (active)

ClC(Cl)c1ccccc1
AC50 [20]: 5.17 µM (active)
